Source: PubChem BioAssay (Tox21)
Inconclusive results are not listed. Calls of active or inactive are those of the source. Unless noted, calls come from the whole dose curve; as a rule, active = well fitted curve in the direction sought with a large enough effect in the repeat runs; inconclusive = weak or mixed curves; inactive = no such curve, though single readings can be large; an effect the other way counts as inactive or inconclusive.

Legend:
[1] = A CellTox Green Cytotoxicity Assay to monitor cytotoxicity in HepG2 cells - 0 hour (AID 1224882); note: nearly all actives have a fitted effect of over 35% in size
Summary of the method: (§1)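 Read-out is fluorescence of a cyanine dye excluded from live cells that stains DNA of dead HepG2 cells, with signal proportional to cytotoxicity. Plates were read at 0, 8, 16, 24, 32 and 40 h after compound addition.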

[2] = A CellTox Green Cytotoxicity Assay to monitor cytotoxicity in HepG2 cells - 32 hour (AID 1224883); note: nearly all actives have a fitted effect of over 50% in size
Summary of the method: as §1

[3] = A CellTox Green Cytotoxicity Assay to monitor cytotoxicity in HEK293 cells - 8 hour (AID 1224884); note: nearly all actives have a fitted effect of over 35% in size
Summary of the method: (§2)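 Nonlytic real-time cytotoxicity: HEK293 + CellTox Green reagent plated, 5 h preincubation, pintool compound addition (23 nL in DMSO), 37 C for 40 h, fluorescence measured at successive time points.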

[4] = qHTS RealTime-Glo MT Cell Viability Assay in HepG2 cells - 16 hour (AID 1224885); note: nearly all actives have a fitted effect of over 50% in size
Summary of the method: (§3)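 Real-time, nonlytic viability: 600 HepG2 cells/well mixed with NanoLuc enzyme plus prosubstrate; 5 h settle, compound (DMSO) added by pintool; luminescence monitored over 40 h at 37 C.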

[5] = qHTS RealTime-Glo MT Cell Viability Assay in HEK293 cells - 24 hour (AID 1224886); note: top concentration of the series differs between compounds; nearly all actives have a fitted effect of over 50% in size
Summary of the method: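 Cells + reagent dispensed (600 cells/well, HEK293) → 5 h at 37 C/5% CO2 → 23 nL compound in DMSO pinned → 40 h at 37 C → luminescence read at 0, 8, 16, 24, 32, 40 h.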

[6] = qHTS RealTime-Glo MT Cell Viability Assay in HEK293 cells - 8 hour (AID 1224887); note: top concentration of the series differs between compounds; nearly all actives have a fitted effect of over 50% in size
Summary of the method: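 Cells were seeded together with NanoLuc luciferase and a prosubstrate that viable cells reduce to a luciferase substrate. After a 5 h incubation at 37 C/5% CO2, compounds were added and luminescence was measured repeatedly during 40 h of treatment.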

[7] = A CellTox Green Cytotoxicity Assay to monitor cytotoxicity in HEK293 cells - 16 hour (AID 1224888); note: nearly all actives have a fitted effect of over 35% in size
Summary of the method: as §2

[8] = qHTS RealTime-Glo MT Cell Viability Assay in HepG2 cells - 0 hour (AID 1224889); note: nearly all actives have a fitted effect of over 50% in size
Summary of the method: as §3

[9] = A CellTox Green Cytotoxicity Assay to monitor cytotoxicity in HepG2 cells - 8 hour (AID 1224890); note: nearly all actives have a fitted effect of over 45% in size
Summary of the method: as §1

[10] = qHTS assay to identify small molecule antagonists of the estrogen receptor alpha (ER-alpha) signaling pathway using the BG1 cell line in the presence of 0.1 nM 17-beta-estradiol - cell viability counter screen (AID 1259241); note: nearly all actives have a fitted effect of over 40% in size
Summary of the method: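 Estradiol-stimulated (0.1 nM) VM7Luc4E2 cells exposed to compounds 22 hr; viability measured by fluorescence of cleaved CellTiter-Fluor substrate after 30 min.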

[11] = qHTS assay to identify small molecule antagonists of the androgen receptor (AR) signaling pathway using the MDA cell line in the presence of 0.5 nM R1881 - cell viability counter screen (AID 1259242); note: nearly all actives have a fitted effect of over 45% in size
Summary of the method: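 Counter screen for cytotoxicity run in the same wells as the AR antagonist reporter screen: MDA-kb2 cells were treated 16 hr with test compounds and 0.5 nM R1881, then live-cell protease activity was measured by fluorescence.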

[12] = target: Estrogen receptor (Homo sapiens) (UniProt P03372); test: qHTS assay to identify small molecule antagonists of the estrogen receptor alpha (ER-alpha) signaling pathway using the BG1 cell line in the presence of 0.1 nM 17-beta-estradiol (AID 1259244); note: nearly all actives have a fitted effect of over 50% in size
Summary of the method: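 Cells: VM7Luc4E2, endogenous ER-alpha, 4x ERE-luc stable. Pre-culture 5 d, phenol red-free, charcoal-stripped FBS. Plated 24 h, compound + E2 0.1 nM final, 22 h 37C/5% CO2. Readout ONE-Glo luminescence.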

[13] = qHTS assay to identify small molecule phospholipidosis (PLD) inducers (AID 1259344; active = well fitted curve in the direction sought with a large enough effect; an effect the other way counts as inactive or inconclusive)
Summary of the method: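 Phospholipidosis is scored by imaging LipidTOX-stained pits in HepG2 cells exposed to compound for 24 h at 37 C; pit counts and integrated intensities per well and per cell serve as outputs.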

[14] = qHTS assay to identify small molecule HDAC inhibitors (AID 1259364); note: top concentration of the series differs between compounds; nearly all actives have a fitted effect of over 45% in size
Summary of the method: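 Luminescence from a cell-permeant luminogenic class I/II HDAC substrate reports endogenous deacetylase activity in intact HCT-116 cells treated with compounds for 2 h.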

[15] = qHTS assay to identify small molecule agonists of the sonic hedgehog signaling (Shh) pathway - cell viability counter screen (AID 1259366); note: nearly all actives have a fitted effect of over 50% in size
Summary of the method: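 Same-well cytotoxicity read. Gli1-Luc reporter 3T3 cells; compounds 24hr, 37C/5% CO2; CellTiter-Fluor fluorescence.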

[16] = qHTS assay to identify small molecule antagonists of the sonic hedgehog signaling (Shh) pathway - cell viability counter screen (AID 1259367); note: nearly all actives have a fitted effect of over 55% in size
Summary of the method: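 Cells: 3T3 Gli1-Luc, 2,000/well, 4 hr pre-incubation. Compounds in DMSO, then conditioned medium. Incubation 24 hr, 37C, 5% CO2. CellTiter-Fluor at 23 hr, 1 hr, fluorescence.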

[17] = qHTS assay to identify small molecule agonists of the sonic hedgehog signaling (Shh) pathway (AID 1259368; calls by dose curve;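 note: NIH/3T3-derived 3T3Gli1-Luc cells carrying a stable Gli1-driven firefly luciferase reporter; series mostly up to about 92 µM; nearly all actives have a fitted effect of over 15% in size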)
Summary of the method: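 3T3Gli1-Luc (NIH/3T3 clone, stable Gli1-Luc); 4 hr pre-incubation, then cpd in DMSO 24 hr, 37 C/5% CO2; luciferase reagent 30 min RT; luminescence.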

[18] = qHTS assay to identify small molecule antagonists of the sonic hedgehog signaling (Shh) pathway (AID 1259369; calls by dose curve; note: nearly all actives have a fitted effect of over 45% in size)
Summary of the method: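 3T3Gli1-Luc, conditioned-medium-stimulated, 24hr cpd, 37C/5% CO2; Gli1-driven firefly Luc luminescence after 30min RT with luciferase reagent. Cells plated 4hr before cpd.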

[19] = qHTS assay to identify small molecule HDAC inhibitors - cell viability counter screen (AID 1259365)
Summary of the method: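 After overnight seeding at 1,500 cells per well, wild-type HCT-116 cultures took up compounds in DMSO for 2hr at 37 C. Viable cell content came from luminescence with CellTiter-Glo.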

[20] = target: Androgen receptor (Homo sapiens) (UniProt P10275); test: qHTS assay to identify small molecule antagonists of the androgen receptor (AR) signaling pathway using the MDA cell line in the presence of 0.5 nM R1881 (AID 1259243); note: nearly all actives have a fitted effect of over 50% in size
Summary of the method: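 Luciferase luminescence is the read-out: compounds are tested for suppressing 0.5 nM R1881-driven MMTV reporter activity in MDA-kb2 cells after 16 hr at 37C.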
% is set by controls: 0 for no effect and ±100 for the full control effect.

Chain of Estrogen receptor (Homo sapiens) (P03372 whole entry, looked up): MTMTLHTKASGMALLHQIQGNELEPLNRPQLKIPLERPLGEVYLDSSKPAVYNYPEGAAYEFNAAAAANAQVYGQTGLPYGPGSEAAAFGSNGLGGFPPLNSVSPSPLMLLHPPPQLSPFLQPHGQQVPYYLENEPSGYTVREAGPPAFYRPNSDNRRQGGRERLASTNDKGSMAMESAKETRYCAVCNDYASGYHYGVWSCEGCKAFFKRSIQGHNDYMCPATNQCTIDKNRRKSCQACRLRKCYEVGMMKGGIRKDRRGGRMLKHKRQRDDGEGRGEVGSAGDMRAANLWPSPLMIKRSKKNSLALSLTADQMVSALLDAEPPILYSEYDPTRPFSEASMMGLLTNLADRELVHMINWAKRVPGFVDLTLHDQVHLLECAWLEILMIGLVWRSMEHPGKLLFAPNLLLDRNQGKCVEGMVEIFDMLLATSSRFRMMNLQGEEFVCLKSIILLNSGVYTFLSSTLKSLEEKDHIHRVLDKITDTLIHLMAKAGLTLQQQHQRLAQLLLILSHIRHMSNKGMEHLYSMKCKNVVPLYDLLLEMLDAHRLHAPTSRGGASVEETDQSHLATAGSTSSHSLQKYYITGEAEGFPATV
Chain of Androgen receptor (Homo sapiens) (P10275 whole entry, looked up): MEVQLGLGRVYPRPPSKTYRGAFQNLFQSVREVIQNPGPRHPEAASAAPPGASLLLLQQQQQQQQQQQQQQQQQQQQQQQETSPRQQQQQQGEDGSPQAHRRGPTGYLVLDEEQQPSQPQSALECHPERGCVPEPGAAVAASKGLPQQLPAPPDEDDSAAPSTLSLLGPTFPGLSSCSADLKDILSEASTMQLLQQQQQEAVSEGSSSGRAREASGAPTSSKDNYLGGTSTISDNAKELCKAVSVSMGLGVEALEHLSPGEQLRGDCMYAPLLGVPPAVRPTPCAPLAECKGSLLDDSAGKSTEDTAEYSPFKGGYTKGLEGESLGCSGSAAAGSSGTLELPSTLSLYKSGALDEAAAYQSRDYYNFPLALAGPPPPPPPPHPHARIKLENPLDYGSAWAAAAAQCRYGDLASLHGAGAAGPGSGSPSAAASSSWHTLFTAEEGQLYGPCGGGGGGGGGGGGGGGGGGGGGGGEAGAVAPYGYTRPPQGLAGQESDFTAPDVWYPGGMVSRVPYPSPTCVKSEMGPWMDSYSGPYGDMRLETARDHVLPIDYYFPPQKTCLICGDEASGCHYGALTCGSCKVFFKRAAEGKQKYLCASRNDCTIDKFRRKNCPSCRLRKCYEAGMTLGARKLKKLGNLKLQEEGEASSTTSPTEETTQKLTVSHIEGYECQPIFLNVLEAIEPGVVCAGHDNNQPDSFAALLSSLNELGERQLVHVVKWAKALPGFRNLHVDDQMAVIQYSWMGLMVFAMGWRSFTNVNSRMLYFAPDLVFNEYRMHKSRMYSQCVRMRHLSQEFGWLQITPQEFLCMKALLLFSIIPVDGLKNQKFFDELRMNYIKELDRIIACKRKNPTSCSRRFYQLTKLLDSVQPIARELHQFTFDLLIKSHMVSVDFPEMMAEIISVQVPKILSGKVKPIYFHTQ

Cc1[nH]c(C)c(Cl)c(=O)c1Cl
inactive: cytotoxicity [1] -3.1% [at 15.8 µM] | cytotoxicity increase [2] -7.2% [at 15.8 µM] | cytotoxicity increase [3] -1.54% [at 15.8 µM] | activity change, negative = cytotoxic [4] 0.907% [at 15.8 µM] | activity change, negative = cytotoxicity [5] -19.4% [at 15.8 µM] | activity change, negative = cytotoxicity [6] -23.4% [at 15.8 µM] | activity change [7] -2.28% [at 15.8 µM, stronger effect = higher value] | activity change, negative = cytotoxicity [8] -1.76% [at 15.8 µM] | cytotoxicity increase [9] -4.87% [at 15.8 µM] | activity change, negative = cytotoxicity [10] -5.47% [at 19 µM] | viability change, negative = cytotoxic [11] 1.2% [at 19 µM] | Potency [12] | Potency [13] | activity change, negative = inhibition [14] 7.15% [at 19 µM] | viability change, negative = cytotoxic [15] 6.9% [at 19 µM] | viability change, negative = cytotoxic [16] 1.87% [at 19 µM] | activity change [17] -0.115% [at 18.9 µM] | activity change, negative = inhibition [18] 33.7% [at 19 µM]

CCCCCCCC/C=C\CCCCCCCC(=O)OCC
inactive: Potency [1] | Potency [2] | Potency [3] | Potency [4] | Potency [5] | Potency [6] | Potency [7] | Potency [8] | Potency [9] | Potency [10] | Potency [11] | Potency [14] | Potency [19] | Potency [16] | outcome [17] | Potency [18]

CC/C=C\CCOC(=O)CC
inactive: Potency [1] | Potency [2] | Potency [3] | Potency [4] | Potency [5] | Potency [6] | Potency [7] | Potency [8] | Potency [9] | Potency [10] | Potency [11] | Potency [14] | Potency [19] | Potency [15] | Potency [16] | outcome [17] | Potency [18]

CCCCCCCCCOS(=O)(=O)O
inactive: Potency [1] | Potency [2] | Potency [3] | Potency [4] | Potency [5] | Potency [6] | Potency [7] | Potency [8] | Potency [9] | Potency [10] | Potency [11] | Potency [12] | Potency [14] | Potency [19] | Potency [15] | Potency [16] | outcome [17] | Potency [18]

CC(CSC(=O)c1ccccc1)C(=O)N1C[C@@H](Sc2ccccc2)C[C@H]1C(=O)O (some centres undefined)
inactive: cytotoxicity [1] 5.13% [at 15.8 µM] | cytotoxicity increase [2] -3.06% [at 15.8 µM] | cytotoxicity increase [3] 0.0018% [at 15.8 µM] | activity change, negative = cytotoxic [4] 2.9% [at 15.8 µM] | activity change, negative = cytotoxicity [5] -5.81% [at 15.8 µM] | activity change, negative = cytotoxicity [6] -4.84% [at 15.8 µM] | activity change [7] -0.144% [at 15.8 µM, stronger effect = higher value] | activity change, negative = cytotoxicity [8] -0.48% [at 15.8 µM] | cytotoxicity increase [9] -3.03% [at 15.8 µM] | activity change, negative = cytotoxicity [10] 3.73% [at 19 µM] | viability change, negative = cytotoxic [11] 5.22% [at 19 µM] | Potency [12] | Potency [13] | activity change, negative = inhibition [14] 3.83% [at 19 µM] | activity change, negative = cytotoxicity [19] -1.25% [at 19 µM] | viability change, negative = cytotoxic [15] -5.51% [at 19 µM] | viability change, negative = cytotoxic [16] 1.29% [at 19 µM] | activity change, negative = inhibition [18] 9.12% [at 19 µM]

Cc1cc(C(=O)O)ccc1[N+](=O)[O-]
inactive: Potency [1] | Potency [2] | Potency [3] | Potency [4] | Potency [5] | Potency [6] | Potency [7] | Potency [8] | Potency [9] | Potency [10] | Potency [11] | Potency [12] | Potency [14] | Potency [19] | Potency [15] | outcome [17] | Potency [18]

NS(=O)(=O)c1ccc(N2CCCCS2(=O)=O)cc1
inactive: Potency [1] | Potency [2] | Potency [3] | Potency [4] | Potency [5] | Potency [6] | Potency [7] | Potency [8] | Potency [9] | Potency [10] | Potency [11] | Potency [20] | Potency [12] | Potency [14] | Potency [15] | Potency [16] | outcome [17] | Potency [18]

O=C(NCCO[N+](=O)[O-])c1cccnc1
inactive: Potency [1] | Potency [2] | Potency [3] | Potency [4] | Potency [5] | Potency [6] | Potency [7] | Potency [8] | Potency [9] | Potency [10] | Potency [11] | Potency [13] | Potency [14] | Potency [19] | Potency [15] | Potency [16] | outcome [17] | Potency [18]

CN(C)CCN(Cc1ccccc1)c1ccccn1
inactive: Potency [1] | Potency [2] | Potency [3] | Potency [4] | Potency [5] | Potency [6] | Potency [7] | Potency [8] | Potency [9] | Potency [10] | Potency [11] | Potency [12] | Potency [13] | Potency [14] | Potency [19] | Potency [16] | outcome [17] | Potency [18]

c1ccc(CNCCNCc2ccccc2)cc1
inactive: Potency [1] | Potency [2] | Potency [3] | Potency [4] | Potency [5] | Potency [6] | Potency [7] | Potency [8] | Potency [9] | Potency [10] | Potency [11] | Potency [12] | Potency [13] | Potency [14] | Potency [19] | Potency [15] | Potency [16] | outcome [17]

CCCCCCc1ccc(-c2ccc(C#N)cc2)cc1
inactive: Potency [1] | Potency [2] | Potency [3] | Potency [4] | Potency [5] | Potency [6] | Potency [7] | Potency [8] | Potency [9] | Potency [10] | Potency [11] | Potency [14] | Potency [19] | Potency [15] | Potency [16] | outcome [17] | Potency [18]

C=C(C)C(=O)OCC
inactive: Potency [1] | Potency [2] | Potency [3] | Potency [4] | Potency [5] | Potency [6] | Potency [7] | Potency [8] | Potency [9] | Potency [10] | Potency [11] | Potency [12] | Potency [14] | Potency [19] | Potency [15] | outcome [17] | Potency [18]

CCCCCCCCCCCc1ccccc1
inactive: Potency [1] | Potency [2] | Potency [3] | Potency [4] | Potency [5] | Potency [6] | Potency [7] | Potency [8] | Potency [9] | Potency [10] | Potency [11] | Potency [12] | Potency [14] | Potency [19] | Potency [16] | outcome [17] | Potency [18]

CCCCC(CC)COC(=O)COc1ccc(Cl)cc1Cl (centres undefined)
inactive: Potency [1] | Potency [2] | Potency [3] | Potency [4] | Potency [5] | Potency [6] | Potency [7] | Potency [8] | Potency [9] | Potency [10] | Potency [11] | Potency [14] | Potency [19] | Potency [15] | Potency [16] | outcome [17] | Potency [18]
